Bioassay records (PubChem)
Hits are enriched below; roughly 12% of the tested compounds scored in any of these assays.
HP1b binding inh = blocks HP1-beta chromodomain binding to methylated histone tails; P83916; AlphaScreen HP1-beta / biotin-H3K9me3 peptide binding; Potency, µM (highest dose often 114 µM), actives largely listed as inhibitors; actives 0.56% (n = 390,000); note: nearly all actives have a fitted effect of over 70% in size
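HP1-beta protein (50 nM final) preincubated 30 min at room temperature with biotinylated H3(1-18)K9me3 peptide (50 nM) in PBS pH 7.4, 0.01% Tween-20, then compound added for 30 min. AlphaScreen streptavidin donor/nickel chelate acceptor beads (10 ug/mL final), 30 min dark, luminescence read.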
Sfp PPTase inh = blocks B. subtilis Sfp PPTase activity. Q9F4F7. Biochemical Sfp PPTase activity, qHTS. Potency, µM, most hits filed as inhibitors. actives 3.5% (n = 310,000). AID 1490;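 note: the enzyme is Sfp with the accession as filed and its product quenches rhodamine fluorescence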
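Fluorescence-quenching assay with 15 nM Sfp, 5 uM rhodamine-CoA and 12.5 uM BHQ-2-labelled ybbR peptide in pH 7.6 Hepes/MgCl2 buffer. Enzyme was pre-incubated with compound for 15 min at room temperature. Rate was taken from the 30-min fluorescence change (525/598 nm).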
BAZ2B inh = blocks human BAZ2B; Potency, µM (titrated, usually from 114 µM), actives largely listed as inhibitors; actives 4.4% (n = 360,000); Q9UIF8; AlphaScreen BAZ2B-H3K14Ac peptide displacement; note: nearly all actives have a fitted effect of over 60% in size
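BAZ2B 50 nM plus b-H3(5-23)K14Ac 50 nM, PBS pH 7.4/0.01% Tween-20, 30 min RT; compound added (max 110 uM), 30 min RT; streptavidin donor/Ni-chelate acceptor beads 10 ug/mL final, 20 min dark; AlphaScreen read.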
TDP1 inh = TDP1 (human) enzyme inhibition. AID 485290. Potency, µM (highest dose often 130 µM), actives largely listed as inhibitors. actives 0.28% (n = 350,000). recombinant TDP1, AlphaScreen DNA substrate cleavage; note: nearly all actives have a fitted effect of over 40% in size
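Recombinant E. coli-expressed Tdp1 (1 nM) preincubated with compound 15 min at RT, then 5'-biotin/3'-phosphotyrosine-FITC DNA substrate (15 nM) added for 5 min. AlphaScreen beads (10 ug/ml) added, 10 min RT; tyrosine-FITC cleavage read as signal loss.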
G9a inh = G9a (human) methyltransferase inhibition; Q96KQ7; G9a H3K9 monomethylation, AlphaScreen, 2 h; Potency, µM (series often up to 102 µM), most hits filed as inhibitors; actives 8.8% (n = 350,000); AID 504332; note: nearly all actives have a fitted effect of over 75% in size
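Step 1: enzyme (final 20 nM) with compound, 15 min RT. Step 2: substrate peptide 500 nM and SAM 20 uM, 2 h RT. Step 3: anti-H3K9me1 antibody and AlphaScreen beads, 10 min, then plate read.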
JMJD2A Tudor = blocks the human JMJD2A Tudor domain. AlphaScreen JMJD2A-Tudor / H3K4me3 peptide binding. Potency, µM (titrated, usually from 114 µM), usual class: inhibitors. actives 4.4% (n = 390,000); note: nearly all actives have a fitted effect of over 50% in size
Target sequence (O75164 whole entry, looked up, the tested form may be a part): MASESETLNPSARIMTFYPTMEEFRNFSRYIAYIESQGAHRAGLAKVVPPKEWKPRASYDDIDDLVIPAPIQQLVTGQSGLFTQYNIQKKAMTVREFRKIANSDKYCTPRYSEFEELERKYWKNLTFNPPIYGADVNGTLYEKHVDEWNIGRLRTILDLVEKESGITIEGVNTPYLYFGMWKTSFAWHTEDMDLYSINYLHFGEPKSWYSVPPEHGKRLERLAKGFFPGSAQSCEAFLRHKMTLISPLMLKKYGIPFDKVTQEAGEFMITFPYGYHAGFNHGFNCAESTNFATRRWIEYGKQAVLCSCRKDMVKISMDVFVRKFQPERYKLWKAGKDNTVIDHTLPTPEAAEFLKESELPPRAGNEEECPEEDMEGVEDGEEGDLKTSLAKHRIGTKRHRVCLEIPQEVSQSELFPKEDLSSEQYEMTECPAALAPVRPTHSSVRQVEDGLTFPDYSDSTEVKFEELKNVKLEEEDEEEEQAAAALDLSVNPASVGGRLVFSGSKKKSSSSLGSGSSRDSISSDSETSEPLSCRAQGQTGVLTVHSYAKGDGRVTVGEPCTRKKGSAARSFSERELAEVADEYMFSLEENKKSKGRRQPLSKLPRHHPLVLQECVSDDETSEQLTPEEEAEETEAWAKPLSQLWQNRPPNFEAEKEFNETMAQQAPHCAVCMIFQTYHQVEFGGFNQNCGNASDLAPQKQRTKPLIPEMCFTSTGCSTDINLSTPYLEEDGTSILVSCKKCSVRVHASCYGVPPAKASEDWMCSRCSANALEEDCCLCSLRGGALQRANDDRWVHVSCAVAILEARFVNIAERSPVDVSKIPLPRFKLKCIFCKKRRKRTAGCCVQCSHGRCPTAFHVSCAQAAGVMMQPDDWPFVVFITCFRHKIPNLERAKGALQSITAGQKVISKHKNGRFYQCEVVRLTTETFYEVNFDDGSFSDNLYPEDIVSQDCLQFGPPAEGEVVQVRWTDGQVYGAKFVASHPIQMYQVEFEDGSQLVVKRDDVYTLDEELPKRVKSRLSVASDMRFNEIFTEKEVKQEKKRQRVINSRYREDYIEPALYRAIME
Numbers stand for hits; [ ] = another dose, or the depositor's remark. Calls come from the whole dose curve; as a rule, active = well fitted curve in the direction sought with a large enough effect; inconclusive = small, poorly fitted or top-dose-only effect, or another doubt; inactive = no such curve, though single readings can be large; an effect the other way counts as inactive or inconclusive.

How did S=c1[nH]nc(CCc2ccc(Cl)cc2)o1 do in these assays?
HP1b binding inh: inactive; Sfp PPTase inh: inactive; BAZ2B inh: inactive; TDP1 inh: inactive; G9a inh: 7.08µM; JMJD2A Tudor: inactive

What do the screens show for `CNc1ccc(Br)cc1C(O)c1ccccc1` (stereo not given)?
HP1b binding inh: inactive; Sfp PPTase inh: 89µM; BAZ2B inh: inactive; TDP1 inh: inactive; G9a inh: inactive[12.7 µM]; JMJD2A Tudor: inactive

Results for O=C(C[n+]1cc(-c2ccc(Cl)cc2)n2c1CCC2)Nc1nc(-c2ccc(F)cc2)cs1 ?
HP1b binding inh: inactive; Sfp PPTase inh: 44.7µM; BAZ2B inh: inconclusive; TDP1 inh: inactive; G9a inh: inconclusive; JMJD2A Tudor: inactive

Results for Cc1ccccc1OCC(=O)OCC(=O)Nc1ccc(Cl)cn1 ?
HP1b binding inh: inactive; BAZ2B inh: inactive; TDP1 inh: inactive; G9a inh: inactive[2.33 µM]; JMJD2A Tudor: inactive

Results for Cc1ccc(-c2[nH]nc(N)c2N=Nc2ccccc2C)cc1 ?
HP1b binding inh: inconclusive; Sfp PPTase inh: inactive; BAZ2B inh: inconclusive; TDP1 inh: inactive; G9a inh: inconclusive; JMJD2A Tudor: 25µM

What do the screens show for `COc1ccc(C2C(=O)N(C3CCCCCC3)CC(=O)N2Cc2ccccc2)cc1` (stereo not given)?
HP1b binding inh: inactive; BAZ2B inh: inactive; TDP1 inh: inactive; G9a inh: inactive; JMJD2A Tudor: inactive

How did O=C(CCNS(=O)(=O)c1ccccc1C(F)(F)F)NNC(=O)C1COc2ccccc2O1 (stereo not given) do in these assays?
HP1b binding inh: inactive; BAZ2B inh: inactive; G9a inh: inactive; JMJD2A Tudor: inactive

What do the screens show for `CCc1c(C)sc(NC(=O)c2cc(CC(C)C)on2)c1C#N`?
HP1b binding inh: inactive; Sfp PPTase inh: inactive; BAZ2B inh: inactive; TDP1 inh: inactive; G9a inh: inconclusive; JMJD2A Tudor: inactive

Results for COc1ccc(OC)c(S(=O)(=O)Nc2ccccc2C(=O)N2CCCCC2)c1 ?
HP1b binding inh: inactive; BAZ2B inh: inactive; TDP1 inh: inactive; G9a inh: inactive; JMJD2A Tudor: inactive

What do the screens show for `c1ccc(-c2nc(NCc3cccnc3)c3oc4ccccc4c3n2)cc1`?
HP1b binding inh: inactive; Sfp PPTase inh: inactive; BAZ2B inh: 50.1µM; TDP1 inh: inactive; G9a inh: inconclusive; JMJD2A Tudor: inconclusive

Results for CC(C)COC(=O)c1ccc(N)cc1 ?
Sfp PPTase inh: inactive; TDP1 inh: inactive; G9a inh: inactive

What do the screens show for `COc1ccc2ccccc2c1C(=O)/C=C\c1ccoc1`?
HP1b binding inh: inconclusive; Sfp PPTase inh: 7.9µM; BAZ2B inh: 28µM; TDP1 inh: inactive; G9a inh: 45µM; JMJD2A Tudor: inconclusive

Results for O=C(NC1CCCC1)c1cc(=O)[nH]c2ccccc12 ?
HP1b binding inh: inactive; Sfp PPTase inh: inactive; BAZ2B inh: inactive; JMJD2A Tudor: inactive

What do the screens show for `CC1CCN(C(=O)c2c(NC(=O)c3ccccc3F)sc3c2CCC(C(C)(C)C)C3)CC1` (stereo not given)?
HP1b binding inh: inactive; BAZ2B inh: inactive; G9a inh: inactive; JMJD2A Tudor: inactive

How did COc1ccc(N(CC(=O)N2CCCCCC2)S(C)(=O)=O)cc1Cl do in these assays?
HP1b binding inh: inactive; Sfp PPTase inh: inactive; BAZ2B inh: inactive; JMJD2A Tudor: inactive

Results for C=CCNc1nc(C(=O)OCC(=O)c2ccc(Cl)cc2)cs1 ?
HP1b binding inh: inactive; BAZ2B inh: 35µM; TDP1 inh: inactive; G9a inh: 50µM; JMJD2A Tudor: 50µM

Results for Cc1ccccc1OCC(=O)Nc1ccccc1NC(=O)c1ccco1 ?
HP1b binding inh: inactive; Sfp PPTase inh: inactive; BAZ2B inh: inactive; TDP1 inh: inactive; G9a inh: inconclusive; JMJD2A Tudor: inactive

How did N#C/C(=C(/O)c1ccc(-c2cccc([N+](=O)[O-])c2)o1)c1nc2ccccc2s1 do in these assays?
HP1b binding inh: inactive; Sfp PPTase inh: 35µM; BAZ2B inh: 45µM; TDP1 inh: inactive; G9a inh: 45µM; JMJD2A Tudor: inconclusive

Results for CCCCNS(=O)(=O)c1ccc2nc(NC(=O)c3cccnc3)sc2c1 ?
HP1b binding inh: inactive; BAZ2B inh: inactive; TDP1 inh: inactive; G9a inh: inactive; JMJD2A Tudor: inactive

What do the screens show for `COc1cc(/C=N/NC(=S)NCCN2CCOCC2)cc(OC)c1O`?
HP1b binding inh: inactive; Sfp PPTase inh: 22µM; BAZ2B inh: inactive; TDP1 inh: inactive; G9a inh: inconclusive; JMJD2A Tudor: inactive

How did C=CCN1c2ccccc2[C@]23C[C@@H](C(=O)OC)N(S(=O)(=O)CCCC)C2=NC(C(=O)OC)=C(C(=O)OC)[C@H]13 do in these assays?
Sfp PPTase inh: inactive; TDP1 inh: inactive[12.3 µM]

What do the screens show for `CCCn1c(C2CCCN2c2nc(-c3ccc(C)cc3)cs2)nc2ccccc21` (stereo not given)?
HP1b binding inh: inactive; Sfp PPTase inh: 50µM; BAZ2B inh: inconclusive; G9a inh: 40µM; JMJD2A Tudor: inactive

How did CCCC1Nc2ccc(C(=O)O)cc2C2C=CCC12 (stereo not given) do in these assays?
HP1b binding inh: inactive; Sfp PPTase inh: inconclusive; BAZ2B inh: 44.7µM; TDP1 inh: inactive; G9a inh: inconclusive; JMJD2A Tudor: 56.2µM

Results for CCCNCC(=O)Nc1cccc(S(=O)(=O)NC2=NCCCCC2)c1 ?
HP1b binding inh: inconclusive; TDP1 inh: inactive; JMJD2A Tudor: 1µM

What do the screens show for `CC1(C)CC(=O)C(C(C#Cc2ccccc2)C2=C(O)CC(C)(C)CC2=O)=C(O)C1`?
HP1b binding inh: inactive; Sfp PPTase inh: inconclusive; BAZ2B inh: inconclusive; TDP1 inh: inactive; G9a inh: 13µM; JMJD2A Tudor: inactive

What do the screens show for `CCO/C(C)=C1\C(=O)N(CC)c2ccccc21`?
HP1b binding inh: inactive; Sfp PPTase inh: inactive; BAZ2B inh: inactive; TDP1 inh: inactive; G9a inh: 50µM; JMJD2A Tudor: inactive

Results for O=C(NC1CC1)c1cccc(NC(=O)c2cn3ccccc3n2)c1 ?
HP1b binding inh: inactive; BAZ2B inh: inactive; TDP1 inh: inactive; G9a inh: inactive[2.33 µM]; JMJD2A Tudor: 40µM

Results for CCOC(=O)C1=C(C)N(c2ccc(OCC)cc2)C(=O)/C1=C\c1ccco1 ?
HP1b binding inh: 44.7µM; Sfp PPTase inh: 50.1µM; BAZ2B inh: 8.91µM; TDP1 inh: inactive; G9a inh: inconclusive; JMJD2A Tudor: 22.4µM

What do the screens show for `CCn1nc(C)cc1-c1n[nH]c(=S)n1N`?
HP1b binding inh: inconclusive; Sfp PPTase inh: 45µM; BAZ2B inh: inconclusive; TDP1 inh: inactive; G9a inh: 2.8µM; JMJD2A Tudor: 8.9µM

What do the screens show for `Cc1ccc(C)c(OCc2n[nH]c(=S)o2)c1`?
HP1b binding inh: inactive; Sfp PPTase inh: inactive; BAZ2B inh: inactive; TDP1 inh: inactive; G9a inh: inconclusive; JMJD2A Tudor: inconclusive
